High-throughput results as filed in PubChem.
Shown are actives, neighbours in structure and some others; about 12% of the full set was active somewhere.
JMJD2A Tudor inh: JMJD2A Tudor domain (human) inhibition | Potency, µM (series often up to 114 µM), for the others: at the top dose activity change, negative = inhibition, most hits filed as inhibitors | AID 504339 | AlphaScreen JMJD2A-Tudor / H3K4me3 peptide binding | 390,000 tested, 4.4% active | O75164; also: % is scaled to controls: 0 for no effect and ±100 for the full control effect; nearly all actives have a fitted effect of over 50% in size
Sfp PPTase inh: blocks B. subtilis Sfp PPTase activity. 310,000 tested, 3.5% active. Biochemical Sfp PPTase activity, qHTS. Potency, µM, for the others: largest response in the series, negative = inhibition, usual class: inhibitors. AID 1490. Q9F4F7;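 also: the enzyme is Sfp with the accession as filed and its product quenches rhodamine fluorescence; 0% = enzyme reaction without inhibitor and -100% = no enzyme wells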
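After 15 min at room temperature with compound, 15 nM Sfp received 5 uM rhodamine-CoA plus 12.5 uM BHQ-2-ybbR (50 mM Hepes pH 7.6, 10 mM MgCl2). Rate came from the fluorescence difference over 30 min, ex 525/em 598 nm.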
BAZ2B block: inhibitors of human BAZ2B bromodomain; 360,000 tested, 4.4% active; AID 504333; Potency, µM (series often up to 114 µM), for inactives: at the highest dose activity change, negative = inhibition, hits mostly inhibitors; AlphaScreen BAZ2B-H3K14Ac peptide displacement; also: % is scaled to controls: 0 for no effect and ±100 for the full control effect; nearly all actives have a fitted effect of over 60% in size
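Protein-peptide AlphaScreen: BAZ2B 50 nM, b-H3K14Ac 50 nM, 1x PBS pH 7.4 + 0.01% Tween-20. Preincubation 30 min RT; cpd 30 min RT (top 110 uM); beads 20 min RT, light-protected.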
G9a inh: inhibitors of human histone lysine methyltransferase G9a. G9a H3K9 monomethylation, AlphaScreen, 2 h. AID 504332. Potency, µM (series often up to 102 µM), for the others: at the highest dose activity, negative = inhibition, usual class: inhibitors. Q96KQ7. 350,000 tested, 8.8% active; also: % is scaled to controls: 0 for no effect and ±100 for the full control effect; nearly all actives have a fitted effect of over 75% in size
Target sequence (Q96KQ7 913-1193 limits assumed): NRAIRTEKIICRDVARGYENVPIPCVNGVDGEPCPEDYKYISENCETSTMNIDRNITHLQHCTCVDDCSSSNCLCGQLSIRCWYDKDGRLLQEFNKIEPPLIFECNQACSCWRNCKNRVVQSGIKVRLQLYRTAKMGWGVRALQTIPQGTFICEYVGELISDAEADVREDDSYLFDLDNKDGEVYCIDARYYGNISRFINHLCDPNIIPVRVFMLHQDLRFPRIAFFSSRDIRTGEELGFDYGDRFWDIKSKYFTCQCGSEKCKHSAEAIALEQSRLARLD
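Enzyme 20 nM + cpd, 15 min RT; add b-H3K9 pep 500 nM / SAM 20 uM; 2 h RT; anti-H3K9me1 Ab 0.5 ug/mL + SA donor / anti-rabbit acceptor beads 20 ug/mL each, 10 min; AlphaScreen read.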
HP1b chromo inh: HP1-beta chromodomain-methylated histone interaction inhibition. AlphaScreen HP1-beta / biotin-H3K9me3 peptide binding. Potency, µM (series often up to 114 µM), without a hit: at the highest dose activity change, negative = inhibition, hits mostly inhibitors. 390,000 tested, 0.56% active; also: nearly all actives have a fitted effect of over 70% in size
Target sequence (P83916 whole entry, looked up): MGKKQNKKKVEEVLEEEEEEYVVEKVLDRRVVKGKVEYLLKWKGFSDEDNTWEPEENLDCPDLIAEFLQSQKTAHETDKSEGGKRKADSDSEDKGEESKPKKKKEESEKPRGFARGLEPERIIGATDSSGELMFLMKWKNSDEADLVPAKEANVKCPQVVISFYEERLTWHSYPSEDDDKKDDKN
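AlphaScreen: HP1-beta (50 nM) preformed 30 min with biotin-H3(1-18)K9me3 peptide (50 nM) in PBS pH 7.4, 0.01% Tween-20. Compound added for 30 min at RT, then streptavidin donor/nickel chelate acceptor beads (10 ug/mL) for 30 min.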
PLK1 PBD inh: inhibitors of human PLK1 polo-box domain binding; P53350; Plk1 PBD binding of FITC phosphopeptide, fluorescence polarization; Potency, µM, inactives show max response, negative = inhibition, most hits filed as inhibitors; 360,000 tested, 2.8% active; AID 720504; also: series mostly up to about 57 µM; % is scaled to controls: 0 for no effect and ±100 for the full control effect; nearly all actives have a fitted effect of over 65% in size
* hit, by the source's call; ? = inconclusive; nt = no result given; ! = a repeat was not active; [ ] = dose if it differs, or a comment. Calls follow the shape of the dose curve; as a rule, active = well fitted curve in the direction sought with a large enough effect; inconclusive = small, poorly fitted or top-dose-only effect, or another doubt; inactive = no such curve, though single readings can be large; an effect the other way counts as inactive or inconclusive. Potency is read from the fitted curve at half-maximal effect.

SMILES | JMJD2A Tudor inh | Sfp PPTase inh | BAZ2B block | G9a inh | HP1b chromo inh | PLK1 PBD inh
CC(OC(=O)c1ccc2c(c1)OCO2)C(=O)NC1CCCCC1 (centres undefined) | nt | nt | nt | nt | nt | 6%
O=C(CNCc1ccccc1)NCCCN1CCCC1=O | 2µM* | -14% | -13% | 22µM* | ? | -6%
C[C@@H]1CN([C@H](C)CO)C(=O)CCCn2nncc2CO[C@H]1CN(C)S(=O)(=O)c1ccc(C#N)cc1 | nt | nt | nt | nt | nt | -12%
Cc1nn(-c2ccc(Cl)cc2)c(=O)c2ccccc12 | -9% | 2% | 1% | 7% | 36% | -8%
N#Cc1cc([N+](=O)[O-])ccc1N1CCCC1 | ? | 1% | -31% | -5% | ? | 27µM*
Cn1c(=N)n(CC(=O)c2ccc(Br)s2)c2ccccc21 | -6% | -2% | -3% | ? | 34% | -7%
COC(=O)C(C)Sc1nnc(Cc2cc(=O)[nH]c(=O)[nH]2)n1-c1ccc(Cl)cc1 (centres undefined) | nt | -9% | -22% | ? | nt | nt
COc1ccc(/C=C(\C#N)C(=O)NCCc2ccccc2)cc1OCc1ccccc1 | -7% | 13% | 42% | 1µM* | 42% | -9%
Cc1cc2c(s1)c1cnn(Cc3c(F)c(F)c(C(F)(F)F)c(F)c3F)c(=O)c1n2C | -25% | nt | nt | nt | nt | nt
O=S(=O)(c1ccc(Br)cc1)N1CCN(c2nc(-c3ccccc3)nc3ccccc23)CC1 | -21% | nt | nt | nt | 40% | nt
CCc1ccc(OCC(=O)N(Cc2ccc(C)o2)C2CCS(=O)(=O)C2)cc1 (centres undefined) | 56µM* | nt | -29% | -22%[59 µM] | 12% | nt
COC(=O)c1ccccc1NC(=O)N1CCN(c2ccc(OC)cc2)CC1 | ? | 11% | ? | 40µM* | ? | -6%
O=C(O)Cn1cc(/C=c2/sc3nc4ccccc4n3c2=O)c2ccccc21 | 56µM* | -23% | ? | 50µM* | ? | ?
COc1ccccc1N(C(=O)c1ccncc1)c1nc(-c2ccc([N+](=O)[O-])cc2)cs1 | ? | -17% | ? | 10µM* | ? | -24%
COc1ccc(CNC(=O)CCc2nnc3ccc(NCCCN4CCCC4=O)nn23)cc1 | -8% | 11% | -5%[57.1 µM] | 5% | 41% | 1%
CCOC(=O)c1c(-c2ccco2)csc1NC(=O)COC(=O)c1cnc(C)cn1 | ? | nt | 50µM* | 6%[0.501 µM] | ? | -12%
COc1ccc(NC(=O)CSC2=Nc3ccccc3C3=NC(CC(=O)NCc4ccc5c(c4)OCO5)C(=O)N23)cc1 (centres undefined) | -30% | nt | -23% | 4%[59 µM] | -2% | nt
COc1ccc2nc(C)cc(N/N=C/c3ccc(F)cc3)c2c1 | -28% | 45µM* | -28% | ? | 10% | -12%
CCn1cc(C(=O)NCc2cccnc2)c2cc(OC)c(OC)cc2c1=O | -23% | 2% | 9% | 11µM* | 19% | -6%
Cn1sc(=O)n(Cc2ccccc2)c1=O | nt | 0.14µM* | nt | nt | nt | nt
Cc1ccc(CNC(=O)c2ccc3c(=O)[nH]c4c(C(=O)NCC5CCCO5)sc(=S)n4c3c2)cc1 (centres undefined) | ? | ? | 35µM* | ? | -38% | ?
Nc1nnc(SCC(=O)N2CCN(Cc3ccccc3)CC2)s1 | -5% | -2% | 3% | 45µM* | 20% | -11%
COc1ccccc1NC(=O)c1ccc(S(=O)(=O)NCc2ccco2)cc1 | -28% | 8% | -37% | -17% | 27% | -5%
CCN(CC)c1ccc(NC(=O)CCNC(=O)c2ccco2)cc1 | ? | 3% | ? | 7.9µM* | -39% | 1%
O=C1C2C3C=CC(C4CC34)C2C(=O)N1c1ccc2c(c1)OCO2 (centres undefined) | 0% | -1% | nt | 50µM* | 46% | -16%
CCCc1nnc2n1N=C(c1ccc([N+](=O)[O-])cc1)CS2 | -9% | 3% | -27% | 71µM* | 21% | 0%
COc1ccc(CC(=O)N2CCN(C(=O)c3ccco3)CC2)cc1 | -7% | -24% | -1% | ? | 12% | -21%
O=C1NC(=S)SC1=Cc1cccs1 | -32% | nt | nt | nt | ? | ?
Cc1cc(=O)oc2cc(NC(=O)c3cc([N+](=O)[O-])ccc3N3CCOCC3)ccc12 | -23% | -2% | -11% | 40µM* | 9% | -7%
